# Assay results as given in the supplement of paper PMC3545927.
# The other results are listed elsewhere or left out. The hit rate among all sequences tested is not known here.
# Target: furin, P09958
# Test: furin cleavage Z-score vs untreated control; higher = more cleavage, active = 3.5 or more, inactive = 1 or less, 8 variable residues between constant flanks
# In short: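 Abundance of DNA freed from bead-bound 8-mer peptide–cDNA fusions by purified furin was measured as sequencing read counts after PCR adapter tagging. Cutting ran 7.5, 15 or 30 min in 0.01 ml of 50 mM HEPES pH 7.5 with CaCl2 and NaCl at 1:10 enzyme:substrate. The cleavage Z-score expresses these log counts against furin-free reactions after lowess adjustment and median absolute deviation scaling.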
# Sequence of furin, P09958 (P09958 whole entry): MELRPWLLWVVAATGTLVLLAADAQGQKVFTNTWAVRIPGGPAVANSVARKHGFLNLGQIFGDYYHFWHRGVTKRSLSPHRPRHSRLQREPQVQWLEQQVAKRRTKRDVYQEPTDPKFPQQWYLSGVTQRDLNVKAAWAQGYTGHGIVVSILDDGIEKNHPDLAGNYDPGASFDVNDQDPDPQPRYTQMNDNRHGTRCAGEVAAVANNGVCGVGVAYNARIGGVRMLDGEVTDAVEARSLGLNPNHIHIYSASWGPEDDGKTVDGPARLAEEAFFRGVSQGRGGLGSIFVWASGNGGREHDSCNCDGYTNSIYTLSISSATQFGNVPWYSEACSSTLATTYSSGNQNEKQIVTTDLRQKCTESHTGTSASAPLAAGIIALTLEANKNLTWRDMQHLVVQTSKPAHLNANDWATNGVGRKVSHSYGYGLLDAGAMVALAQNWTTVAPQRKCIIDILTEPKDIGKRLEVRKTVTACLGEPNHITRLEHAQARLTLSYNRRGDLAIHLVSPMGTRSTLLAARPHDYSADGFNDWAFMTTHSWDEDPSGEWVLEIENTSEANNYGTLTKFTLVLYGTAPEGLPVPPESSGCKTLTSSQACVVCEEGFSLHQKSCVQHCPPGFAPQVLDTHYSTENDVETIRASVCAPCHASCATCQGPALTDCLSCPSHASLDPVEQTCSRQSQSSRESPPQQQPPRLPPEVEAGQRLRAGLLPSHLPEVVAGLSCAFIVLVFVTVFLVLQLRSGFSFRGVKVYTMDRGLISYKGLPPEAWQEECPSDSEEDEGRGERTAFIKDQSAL
Sequence,furin cleavage Z-score (7.5 min),furin cleavage Z-score (15 min),furin cleavage Z-score (30 min)
CADQLEQALDAGNASASA [HC1589],-1.05 (inactive),-1.96 (inactive),-1.11 (inactive)
CATHVTGGSAAGNASASA [HC353],-0.463 (inactive),-0.337 (inactive),-2.02 (inactive)
CAKDVVCCSMAGNASASA [HC2114],0.322 (inactive),0.43 (inactive),-1.58 (inactive)
CADSVDAKPDAGNASASA [CS1],-0.899 (inactive),-0.697 (inactive),-0.815 (inactive)
CARQRRVRRRAGNASASA [FS-1160],6.79 (active),6.89 (active),6.35 (active)
CAPSPRQARRAGNASASA [FS-1246],0.263 (inactive),2.43,2.92
CAPTTRVRRRAGNASASA [FS-702],9.76 (active),10.9 (active),9.44 (active)
CAGPGRVRRRAGNASASA [FS-28],8.24 (active),9.49 (active),7.22 (active)
CARQRRIYKTAGNASASA [FS-2590],-1.61 (inactive),-1.71 (inactive),-0.22 (inactive)
CARQRRVPGNAGNASASA [FS-2768],1.18,-0.0341 (inactive),0.472 (inactive)
CARIKKWLEHAGNASASA [FS-1721],-1.04 (inactive),0.181 (inactive),1.15
CAMEEESQHLAGNASASA [HC13],1.19,0.958 (inactive),0.124 (inactive)
CATTPCSGSFAGNASASA [HC1927],-0.645 (inactive),-1.19 (inactive),0.309 (inactive)
CAVSCQRGYKAGNASASA [HC1165],-0.75 (inactive),0.637 (inactive),1.1
CAEAYRSRRTAGNASASA [FS-1116],1.35,1.26,3.71 (active)
CARFRRSRRTAGNASASA [FS-2666],7.49 (active),8.92 (active),6.66 (active)

Sequence,furin cleavage Z-score (7.5 min),furin cleavage Z-score (15 min),furin cleavage Z-score (30 min)
CADHEVVTSTAGNASASA [HC2295],0.352 (inactive),-1.49 (inactive),1.29
CADHWRSRRTAGNASASA [FS-646],2.11,1.9,3.67 (active)
CAEVVTSTWTAGNASASA [HC2258],2.11,-0.469 (inactive),0.353 (inactive)
CARFRRIRGEAGNASASA [FS-2491],-0.28 (inactive),-0.376 (inactive),-0.341 (inactive)
CAMEECSQHTAGNASASA [HC1778],-0.696 (inactive),1.17,0.869 (inactive)
CASREVPCHRAGNASASA [HC2437],0.554 (inactive),0.537 (inactive),0.935 (inactive)
CATTPTSGSWAGNASASA [HC56],-1.1 (inactive),-0.337 (inactive),-0.847 (inactive)
CAETEVPCHRAGNASASA [HC2458],0.00837 (inactive),0.231 (inactive),0.879 (inactive)
CARSKRSKNQAGNASASA [FS-1973],5.82 (active),7.57 (active),6.19 (active)
CARSSKDTSTAGNASASA [FS-2820],-0.514 (inactive),-1.51 (inactive),-0.361 (inactive)
CAWSKRSLSQAGNASASA [FS-3178],0.451 (inactive),1.67,2.52
CARKNRSKNQAGNASASA [FS-3223],0.698 (inactive),-0.524 (inactive),0.1 (inactive)
CARSKRSLSCAGNASASA [FS-2183],1.81,2.42,5.07 (active)
CARSPRGVLRAGNASASA [FS-3089],-0.934 (inactive),-0.739 (inactive),-0.752 (inactive)
CARSPRSASTAGNASASA [FS-1932],4.66 (active),5.46 (active),7.33 (active)
CARSKRSPGGAGNASASA [FS-1931],9.79 (active),8.88 (active),8.01 (active)
